Experimental data from publication PMC4552634, “A New Set of Chemical Starting Points with Plasmodium falciparum Transmission-Blocking Potential for Antimalarial Drug Discovery” (PLoS ONE, 2015).
About 3,200 (25%) of roughly 13,000 compounds showed an effect of 50% or more. Some of the results follow.

System: P. falciparum stage V gametocytes
Parameters: BacTiter-Glo ATP luminescence viability of purified stage V gametocytes in 384-well plates, per cent inhibition versus DMSO
Settings: 48 h, 5 µM; inhibitor

SMILES	% Inhibition
COc1cccc(NC(=O)c2ccc(NCCCN3CC(C)CC(C)C3)c([N+](=O)[O-])c2)c1 (centres unmarked) [TCMDC-125689]	53.82%
Cc1cc(NS(=O)(=O)c2cccc(C(C)N3CCC(N4CCCC4)CC3)c2)ccc1C(C)C (centres unmarked) [TCMDC-133708]	8.518%
CCN(CC)C(=O)C1CCCN(c2cc(C)nc(Nc3ccc(Cl)cc3)n2)C1 (centres unmarked) [TCMDC-132204]	-2.665%
O=C(Nc1ccc(Oc2ccccc2)cc1)N[C@@H](Cc1ccc(O)cc1)C(=O)NC1CCN(Cc2ccc(O)c([N+](=O)[O-])c2)C1 (stereo partly drawn) [TCMDC-140421]	0.03751%
CC(CCCC(=O)Nc1ccc(CC(C)NCCc2cccc(Cl)c2)cc1)NCCc1cccc(Cl)c1 (centres unmarked) [TCMDC-139798]	110.2%
Cc1ccc(-n2[nH]c(C)c(N=Nc3cccc(-c4cccc(NC(=O)OC(C)(C)C)c4)c3O)c2=O)cc1C [TCMDC-141045]	81.95%
CCOc1ccc(NC(=O)c2cn3nc(-c4ccc(OCC)cc4)cc3nc2C2CCNCC2)cc1 [TCMDC-125277]	105.9%
O=C(/C=C/c1ccc(Cl)c(Cl)c1)NC1CCC(N2CCC(c3c[nH]c4ccc(O)cc34)CC2)CC1 (centres unmarked) [TCMDC-139812]	98.54%
O=C(Nc1cccc(-c2ccc(-c3nc4ccc(F)cc4[nH]3)cc2)c1)c1ccncc1 [TCMDC-136961]	-22.91%
Nc1nc(N)c2c(ccc3c2ccn3Cc2ccc(OCc3ccccc3)cc2)n1 [TCMDC-137336]	29.32%
COC(=O)c1noc(C)c1I [TCMDC-131678]	-0.6747%
S=C(Nc1ccc(Cl)cc1)Nc1ccc(Nc2ccccc2)cc1 [TCMDC-123954]	-65.82%
Cc1ccn2c(C(=O)N3CCN(c4cccc5c4nc(-c4ccoc4)n5Cc4ccccn4)CC3)c(C)nc2c1 [TCMDC-134556]	-25.5%
COc1cc(CNC[C@@H](O)[C@H](Cc2ccccc2)NC(=O)c2cc(OC(C)C)cc(N3CCCCS3(=O)=O)c2)cc(OC)c1 [TCMDC-134525]	23.04%
CC1(CCCCN2CCC(Oc3ccc(F)cc3F)CC2)C(=O)Nc2ccccc21 (centres unmarked) [TCMDC-140794]	-43.13%
Cn1nccc1C(=O)NCCNCc1cccc(-c2csc(-c3nc4ccccc4[nH]3)c2)c1 [TCMDC-133002]	-62.03%
COc1cccc(-c2csc(C(=O)NC3CCCCN(Cc4ccc(C(C)(C)C)cc4)C3)c2)c1 (centres unmarked) [TCMDC-134469]	-86.38%
COc1cc(NC(=O)N2CCc3ccc(OCCC4CCCN4C)cc32)cc(C(F)(F)F)c1 (centres unmarked) [TCMDC-140248]	-14.34%
O=C(NCCCCCN1CCC(c2c[nH]c3ccccc23)CC1)Nc1cccc(Br)c1 [TCMDC-139116]	-20.19%
Cc1nc(-c2cccc3c(NC(=O)Nc4ccc5nccc(N6CCN(C)CC6)c5c4)cccc23)no1 [TCMDC-139340]	66.85%
